Data: PubChem BioAssay AID1851 (National Center for Advancing Translational Sciences (NCATS), 2009)
“And” between values parts separate entries of the source, which are not always exact repeats. Equal entries are not always repeated. Hit rate of the full screen: of about 16,000 compounds, about 2,600 (16%) were called active. Not shown: some 20% with an inconclusive outcome. The full list was thinned out, with actives kept by preference. Values without a mark were called inactive. Calls come from the whole dose curve; as a rule, active = well fitted curve in the direction sought with a large enough effect; inconclusive = small, poorly fitted or top-dose-only effect, or effect the other way; inactive = no such curve, though single readings can be large or run the other way.

The molecules below were run against Cytochrome P450 2D6 (Homo sapiens) (UniProt P10635) (assay: Cytochrome panel assay with activity outcomes). Conditions: recombinant CYP, pro-luciferin dealkylation, luminescence, p450-cyp2d6; series mostly up to 57.1 µM; activity, negative = inhibition: at the top concentration.
Chain of Cytochrome P450 2D6 (Homo sapiens) (P10635 whole entry, looked up): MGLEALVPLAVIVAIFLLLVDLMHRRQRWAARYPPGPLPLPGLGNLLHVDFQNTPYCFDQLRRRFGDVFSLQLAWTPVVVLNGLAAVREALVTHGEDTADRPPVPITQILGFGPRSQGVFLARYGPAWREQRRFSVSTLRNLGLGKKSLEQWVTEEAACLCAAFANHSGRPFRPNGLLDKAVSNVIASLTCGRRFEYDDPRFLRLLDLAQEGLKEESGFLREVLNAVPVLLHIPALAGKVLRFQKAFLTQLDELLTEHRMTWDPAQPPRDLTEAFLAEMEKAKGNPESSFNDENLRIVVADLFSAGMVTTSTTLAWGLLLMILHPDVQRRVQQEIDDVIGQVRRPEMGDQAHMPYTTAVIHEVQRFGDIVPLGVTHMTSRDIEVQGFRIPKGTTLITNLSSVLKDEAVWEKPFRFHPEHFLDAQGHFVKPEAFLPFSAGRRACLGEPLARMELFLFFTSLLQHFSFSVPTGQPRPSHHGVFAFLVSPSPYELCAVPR
% is set by controls: 0 for no effect and ±100 for the full control effect.

Row | SMILES | activity, negative = inhibition | AC50
1 | CC1(C)[C@@H]2CC[C@]1(C)CN(CCC[N+](C)(C)C)C2 | 2.02% [at 11.4 µM] | 
2 | O=C1CS[C@@H](c2ccccc2Cl)c2cc(Cl)ccc2N1 | -15.3% | 
3 | CC(C)c1ccc(C(c2c(O)c3ccccc3oc2=O)c2c(O)c3ccccc3oc2=O)cc1 | 2.43% [at 11.4 µM] | 
4 | COc1cc([C@H]2c3cc4c(cc3[C@@H](O)[C@@H]3COC(=O)[C@H]23)OCO4)cc(OC)c1OC | -7.23% [at 25.6 µM] | 
5 | CN1CC[C@@]2(CCCN(C(=O)c3ccncc3)C2)C1 | -13.8% | 
6 | O=C(NCP(=O)(O)O)c1cccnc1 | -2.73% [at 11.4 µM] | 
7 | O=C(Nc1ccc(Cl)cc1C(=O)c1ccccc1)c1ccco1 | -13.7% | 
8 | CC(C)NC(=O)N1CCCC2(CCN(C(=O)Oc3ccccc3)CC2)C1 | 0.403% | 
9 | CCCN(CCC)C(=O)Cc1c(-c2ccc(Cl)cc2)nc2c(Cl)cc(Cl)cn12 | 2.68% | 
10 | Clc1cc(I)cc(Cl)c1NC1=NCCN1 |  | 3.98 µM (active)
11 | Cc1nccc2c1[nH]c1ccccc12 |  | 10 µM (active)
12 | CC(=O)OC1N=C(c2ccccc2)c2cc(Br)ccc2N(C)C1=O (stereo unspecified) | -17.4% | 
13 | O=c1[nH]cnc2[nH]cc(CN3CCCCC3)c12 | 7.9% [at 11.4 µM] | 
14 | CN1CCc2cc(O)cc3c2[C@H]1Cc1ccc(O)c(O)c1-3 | -16% | 
15 | C[C@@H](C(=O)OC1C[C@H]2CC[C@@H](C1)N2C)c1ccc(Br)cc1 (stereo partly specified) |  | 3.98 µM (active)
16 | C[C@@]12CC[C@@H]3[C@H](CCC4=CC(=O)CC[C@]43C)[C@@H]1CC[C@@H]2C(=O)COS(=O)(=O)c1ccc(Br)cc1 | 3.29% [at 11.4 µM] | 
17 | CC(C)(C)c1cc(C=C(C#N)C#N)cc(C(C)(C)C)c1O | -11.6% | 
18 | NC(=O)CN1CCCC1=O |  | inactive
19 | CC(C)[N+](C)(CCC(C(N)=O)(c1ccccc1)c1ccccc1)C(C)C |  | 3.98 µM (active)

Row | SMILES | activity, negative = inhibition | AC50
20 | O=C(O)c1ccccc1Nc1cccc(C(F)(F)F)c1 | -2.93% [at 25.6 µM] | 
21 | O=C1/C(=C\c2ccccc2)C[C@@]2(O)[C@H]3Cc4ccc(O)c5c4[C@@]2(CCN3CC2CC2)[C@@H]1O5 | 12.5% | 
22 | O=C1N[C@@]2(CN3CCC2CC3)C(=O)N1CN(Cc1ccccc1)c1ccccc1 | 2.51% [at 11.4 µM] | 
23 | N[C@H](CP(=O)(O)O)C(=O)O | -6.71% | 
24 | CCC(=O)O[C@H]1CC[C@H]2[C@@H]3CCC4=CC(=O)CC[C@]4(C)[C@H]3CC[C@]12C | -8.4% [at 25.6 µM] | 
25 | O=C(CNS(=O)(=O)c1cccs1)N1CCC2(CC1)OCCO2 | -6.61% | 
26 | Nc1ccc(S(=O)(=O)c2ccc(NCN3C(=O)NC(=O)C(=O)C3=O)cc2)cc1 | 4.3% [at 11.4 µM] | 
27 | O=C1Nc2ccc(I)cc2/C1=C/c1cc(Br)c(O)c(Br)c1 | 5.11% | 
28 | N[C@H](Cc1ccc2oc3cc(=O)c4ccccc4c-3nc2c1)C(=O)O | -14.6% [at 11.4 µM] | 
29 | NO | 1.31% | 
30 | CN1CCN(c2ncc3ncc(=O)n(C)c3n2)CC1 | 10.1% | 
31 | C/C=C1\C[C@H](C)[C@@](O)(CO)C(=O)OCC2=CCN3CC[C@@H](OC1=O)[C@@H]23 | 8.82% [at 25.6 µM] | 
32 | Cc1ccc(OP(=O)(Oc2ccc(C)cc2)N2C=Cc3ccccc3[C@H]2C#N)cc1 | -6.26% [at 11.4 µM] | 
33 | O=C(Oc1ccccc1)N1CCC2(CC1)CN(C(c1ccccc1)c1ccccc1)C2 |  | 7.94 µM (active)
34 | C=C[C@@H]1CN2CC[C@H]1C[C@H]2[C@H](O)c1ccnc2ccccc12 |  | 3.98 µM (active)
35 | Cn1cccc1CNCCc1ccccc1 |  | 2.51 µM (active)
36 | O=[N+]([O-])c1ccc(N2CCNCC2)cc1NCC1CCCO1 (stereo unspecified) | -5.92% | 
37 | C=C[C@H]1CN2CC[C@@H]1C[C@H]2[C@@H](O)c1ccnc2ccccc12 |  | 3.16 µM (active) and 501 nM (active)
38 | COCCCNC(=S)NC1CC2CCCC(C1)N2Cc1cccs1 (stereo unspecified) |  | 0.891 µM (active)

Row | SMILES | activity, negative = inhibition | AC50
39 | CCN(CC)c1ncnc2c1ncn2[C@@H]1O[C@@H](COP(=O)(O)OP(=O)(O)C(Br)(Br)P(=O)(O)O)[C@H](O)[C@H]1O |  | 0.631 µM (active)
40 | O=C(O)C[O][Sb][O]CC(=O)O | 2.9% [at 11.4 µM] | 
41 | Clc1cccc(N2CCNCC2)c1 |  | 25.1 µM (active) and 3.98 µM (active)
42 | COc1ccccc1CC1C(=O)C2CCN1CC2 (stereo unspecified) |  | 11.2 µM (active)
43 | NCCCC[C@H](N[C@@H](CCc1ccccc1)C(=O)O)C(=O)N1CCC[C@H]1C(=O)O | 10.4% [at 25.6 µM] | 
44 | C[C@@]12CC[C@H](O)C[C@@H]1CC[C@H]1[C@@H]2C[C@@H](O)[C@]2(C)[C@@H](C3=CC(=O)OC3)CC[C@]12O | -7.6% [at 25.6 µM] | 
45 | O=C(Oc1ccccc1)N1CCC[C@@]2(CCN(C(c3ccccc3)c3ccccc3)C2)C1 |  | 5.01 µM (active)
46 | COc1ccc2c3c1O[C@@H]1C(=O)CC[C@@]4(O)[C@@H](C2)N(CC2CC2)CC[C@]314 |  | 5.01 µM (active)
47 | O=[As](O)(O)c1ccc(N=Nc2ccc(O)cc2)cc1 | 2.25% [at 11.4 µM] | 
48 | O=c1cc(-c2ccc(O)cc2)oc2cc(O)cc(O)c12 | 5.24% | 
49 | O=[As](O)(O)c1ccc2nc3cc([As](=O)(O)O)ccc3nc2c1 | 14.5% [at 11.4 µM] | 
50 | Clc1cnc(Oc2ccc(Oc3ncc(Cl)cc3Cl)cc2)c(Cl)c1 | -6.42% | 
51 | O=C(Nc1cccc(F)c1)N1CC2(CCN(C(=O)Oc3ccccc3)CC2)C1 |  | inactive
52 | c1cncc(CNCCN2CCNCC2)c1 | -5.64% [at 11.4 µM] | 
53 | CC[C@]1([C@H]2O[C@@H]([C@@H]3O[C@](O)(CO)[C@@H](C)C[C@H]3C)C[C@H]2C)CC[C@@H]([C@]2(C)CC[C@@]3(C[C@@H](O)[C@@H](C)[C@@H]([C@H](C)[C@H](OC)[C@H](C)C(=O)O)O3)O2)O1 | 1.92% [at 25.6 µM] | 
54 | O=C1c2cc([N+](=O)[O-])ccc2-c2ccc3c4ccc5c6c(ccc(c7ccc1c2c73)c64)C(=O)c1cc([N+](=O)[O-])ccc1-5 | -6.4% [at 11.4 µM] | 
55 | C[C@@]12CC[C@@H]3[C@@H](CC[C@H]4C[C@@H](O)CC[C@]43C)[C@H]1CC[C@@H]2c1cc(C(F)(F)F)n[nH]1 | -7.84% [at 11.4 µM] | 
56 | Cc1nc2ccccc2cc1C[N+]12CN3CN(CN(C3)C1)C2 | -2.3% [at 11.4 µM] | 
